Rows were chosen to be rich in hits. Some 6% of all compounds tested hit in one or more screens of this group.
PLK1 PBD inh = PLK1 (human) polo-box domain binding inhibition; Potency, µM, without a hit: max response, negative = inhibition, actives largely listed as inhibitors; Plk1 PBD binding of FITC phosphopeptide, fluorescence polarization; hit rate 2.8% among 360,000; P53350; also: series mostly up to about 57 µM; nearly all actives have a fitted effect of over 65% in size
Target sequence (P53350 whole entry, looked up, the tested form may be a part): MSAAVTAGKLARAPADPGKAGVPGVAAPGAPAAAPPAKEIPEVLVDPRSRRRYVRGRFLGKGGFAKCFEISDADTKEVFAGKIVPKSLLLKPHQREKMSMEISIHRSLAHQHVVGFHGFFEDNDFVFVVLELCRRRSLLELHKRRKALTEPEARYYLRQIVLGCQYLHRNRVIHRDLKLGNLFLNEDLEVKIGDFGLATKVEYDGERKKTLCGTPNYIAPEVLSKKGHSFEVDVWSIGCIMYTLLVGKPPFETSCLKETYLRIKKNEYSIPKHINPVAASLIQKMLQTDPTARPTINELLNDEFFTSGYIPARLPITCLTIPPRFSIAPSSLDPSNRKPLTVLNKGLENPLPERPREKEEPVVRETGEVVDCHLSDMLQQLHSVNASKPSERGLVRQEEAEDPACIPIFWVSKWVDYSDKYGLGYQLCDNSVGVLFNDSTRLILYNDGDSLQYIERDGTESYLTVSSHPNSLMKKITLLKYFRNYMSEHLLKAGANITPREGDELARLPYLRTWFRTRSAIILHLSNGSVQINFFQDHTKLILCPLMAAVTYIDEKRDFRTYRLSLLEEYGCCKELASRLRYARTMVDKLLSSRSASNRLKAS
Tau FP inhib = tau fibrillization inhibition (FP); P10636; K18 P301L tau heparin fibrillization, Alexa594 FP, 6 h; Potency, µM (top dose mostly 57.7 µM), for inactives: at the top dose activity, negative = inhibition, hits mostly inhibitors; hit rate 0.39% among 280,000; AID 1468; also: nearly all actives have a fitted effect of over 55% in size
Target sequence (P10636 561-689 P618L limits assumed): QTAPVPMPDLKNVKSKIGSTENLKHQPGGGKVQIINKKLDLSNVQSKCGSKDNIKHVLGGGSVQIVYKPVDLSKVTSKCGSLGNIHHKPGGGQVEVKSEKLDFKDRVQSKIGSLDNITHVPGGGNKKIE
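Steps: dispense K18 P301L tau (15 uM plus 0.24 uM Alexa 594 tracer, final) in pH 7 sodium acetate; add compound; add heparin (20 uM final); incubate 6 hr, 37 C; add ThT (30 uM final); after 1 hr ambient, read FP.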
Tau fluor counter = counter-screen for tau fibril formation inhibitors; hit rate 0.93% among 280,000; Potency, µM (doses to about 57.7 µM), without a hit: top-dose activity change, negative = decrease; tau K18 P301L Alexa594 fluorescence, heparin fibrillization; AID 1463; also: nearly all actives have a fitted effect of over 55% in size
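Human tau K18 P301L (15 uM unlabeled, 0.24 uM Alexa 594-labeled) in 100 mM sodium acetate pH 7 with 20 uM heparin, 6 hr at 37 C. ThT 30 uM added, 1 hr ambient; Alexa 594 FP and total fluorescence read at 555/632 nm.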
VDR inhibitor = inhibitors of human vitamin D receptor; hit rate 0.93% among 400,000; VDR-SRC2-3 peptide fluorescence polarization, 2 h; P11473; AID 504847; Potency, µM, for the others: max response, negative = inhibition, actives largely listed as inhibitors
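Two reagent solutions held at 4 deg C in the dark were dispensed, compounds pinned at 23 nl, and the mixture incubated 2 h at room temperature. Read-out: fluorescence polarization of VDR–SRC2-3 peptide binding.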
Sfp inh = Sfp phosphopantetheinyl transferase inhibition. hit rate 3.5% among 310,000. AID 1490. Potency, µM, for the others: largest response in the series, negative = inhibition, usual class: inhibitors. Biochemical Sfp PPTase activity, qHTS;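 also: the enzyme is Sfp with the accession as filed and its product quenches rhodamine fluorescence; 0% = enzyme reaction without inhibitor and -100% = no enzyme wells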
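Compounds were incubated with enzyme (final 15 nM) for 15 min at room temperature before substrate addition started the reaction. Fluorescence at 525 nm excitation, 598 nm emission was recorded immediately and after 30 minutes.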
Tau ThT inhib = inhibitors of human tau fibril formation, thioflavin T binding; hit rate 2.1% among 270,000; recombinant tau K18 P301L, heparin-induced fibrillization, ThT fluorescence; Potency, µM (highest dose often 57.4 µM), for inactives: at the top dose activity, negative = inhibition, usual class: inhibitors; P10636; also: nearly all actives have a fitted effect of over 55% in size
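Using a mix of unlabeled (15 uM) and Alexa 594-labeled (0.24 uM) tau K18 P301L, heparin-triggered fibrillization over 6 hr at 37 C was scored by ThT fluorescence.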
* marks the source's active call; other numbers are inactive results; ? = inconclusive; . = no result given; ! = not confirmed by another sample; [ ] = dose if it differs, or a comment. Calls follow the shape of the dose curve; as a rule, active = well fitted curve in the direction sought with a large enough effect; inconclusive = small, poorly fitted or top-dose-only effect, or another doubt; inactive = no such curve, though single readings can be large; an effect the other way counts as inactive or inconclusive. Unless noted, % is scaled to controls: 0 for no effect and ±100 for the full control effect; potency is read from the fitted curve at half-maximal effect.

SMILES	PLK1 PBD inh	Tau FP inhib	Tau fluor counter	VDR inhibitor	Sfp inh	Tau ThT inhib
CN1C(=O)C(=Cc2cn(CC(=O)N3CCCCC3)c3ccccc23)C(=O)N(C)C1=O	13µM*	.	.	-11%	2%	.
Cc1ccc(Cn2cccc(C(=O)Nc3ccc4c(c3)OCCO4)c2=O)cc1	.	-12%	-30%	21%	.	?
CSc1ccccc1NP1(=O)OCC(C)([N+](=O)[O-])CO1 (stereo not drawn)	-11%	.	.	-2%	.	.
CCOc1ccc2cc(C#N)c(=O)oc2c1	.	.	.	3%	8%	.
C(=C\c1ccccc1)/CN1CCN(CCOC(c2ccccc2)c2ccccc2)CC1	.	-5%	-14%	-10%	56µM*	-15%
Cc1cc(N2CCCCC2)nc2ccc(NC(=O)/C=C/c3ccc(OC(C)C)cc3)cc12	.	5%	8.9µM*[quencher]	-9%	.	2.8µM*
CC1=CC(=O)C2=C(C)C[C@@H](O)[C@@H]3[C@@H](OC(=O)[C@H]3C)[C@H]12	.	.	.	6%	5%	.
CN1C[C@H](C(=O)N[C@]2(C)O[C@@]3(O)[C@@H]4CCCN4C(=O)[C@H](Cc4ccccc4)N3C2=O)C=C2c3cccc4[nH]cc(c34)C[C@H]21	.	.	.	14µM*	-17%	.
O=C(O)c1ccc(-c2ccc3cc(C45CC6CC(CC(C6)C4)C5)c(O)cc3c2)cc1	.	.	.	56µM*	?	.
CC(=O)N1CCN(c2ccc(OC[C@@H]3CO[C@@](Cn4ccnc4)(c4ccc(Cl)cc4Cl)O3)cc2)CC1	.	.	.	12%	13%	.
CS(=N)(=O)CC[C@H](N)C(=O)O (stereo partly drawn)	.	-3%	-13%	5%	.	-9%
CC[C@@H]1CN2CCc3cc(OC)c(OC)cc3[C@@H]2C[C@@H]1C[C@H]1NCCc2cc(OC)c(OC)cc21	.	-2%	-1%	3%	6%	0%
Cc1cc(C=C2C(=O)N(C)C(=O)N(C)C2=O)c(C)n1-c1ccccc1	-4%	?	-20%	-3%	-3%	?
COc1ccc(OCC(=O)N2CCN(Cc3nc4cc([N+](=O)[O-])ccc4n3C)CC2)cc1	30µM*	1%	-3%	-17%	1%	-8%
CC(C)CC(N)C1(c2ccc(Cl)cc2)CCC1 (stereo not drawn)	.	1%	-8%	.	13%	-8%
O=C1c2ccccc2C(=O)N1SC1CCCCC1	1.9µM*	?	-2%	20µM*	10µM*	?
CN1CC[C@@]2(C)c3cc(O)ccc3N(C)[C@@H]12	5.3µM*	20µM*	?	?	-5%	14µM*
O=C1NC(=O)N(CCc2ccc(F)cc2)C(=O)/C1=C\C=C\c1ccccc1	?	?	-19%	?	-7%	28µM*
C=C1C(=O)O[C@H]2[C@H]1[C@H](OC(=O)CC(=O)O[C@@H]1C[C@@H](C)[C@@H]3C=CC(=O)[C@@]3(C)[C@H]3OC(=O)C(=C)[C@H]13)C[C@@H](C)[C@H]1C=CC(=O)[C@]12C	?	11µM*	-8%	?	-21%	16µM*
Cc1ccc(N2C(=O)NC(=O)/C(=C\c3cc(C)n(-c4ccc(C(=O)O)cc4)c3C)C2=O)cc1	?	.	.	-3%	-23%	.
Cc1cc(C)cc(NC(=O)CSc2oc(-c3cccs3)nc2S(=O)(=O)c2ccc(Br)cc2)c1	.	-15%	?	0%	.	-10%
COc1cccc(C(=O)Nc2ccc3nc(SCC(=O)N(C)c4ccccc4)sc3c2)c1	.	?	?	0%	.	-5%
O=C1NC(=S)N(c2ccc(F)cc2)C(=O)/C1=C\c1ccoc1	2.7µM*	?	-21%	?	20µM*	18µM*
CCCCC1C(=O)NC(=S)NC1=O	.	?	-7%	.	10µM*	?
CCCCc1ccc(C(=O)O)nc1	3%	-5%	-17%	4%	28µM*	?
SMILES	PLK1 PBD inh	Tau FP inhib	Tau fluor counter	VDR inhibitor	Sfp inh	Tau ThT inhib
O=C1NC(=O)C(=Cc2ccc(-c3ccc(Cl)cc3)o2)C(=O)N1	0.67µM*	.	.	?	20µM*	.
O=c1[nH]c(=O)n(Cc2ccco2)c(O)c1/C=N/N1CCCCCC1	-3%	5%	2%	15%	-19%	1%
CN1CCN(C(=O)COc2ccc(S(=O)(=O)Nc3ccc(F)cc3)cc2)CC1	-4%	.	.	-3%	7%	.
CCP(=S)(CC)c1ccc(N(C)C)cc1	?	-5%	-6%	-11%	3%	-3%
CNC(=O)Oc1ccc2c(c1)[C@@]1(C)CCN(C)[C@@H]1N2C	.	-4%	-11%	1%	7%	-14%
CCCCC/C=C\C/C=C\C/C=C\C/C=C\CCCC(=O)N(Cc1ccc(O)c(Cl)c1)Cc1ccc(O)c(Cl)c1	.	-2%	6%	14µM*	-5%	14%
C=C1C(=O)O[C@H]2C[C@@H](C)[C@@H]3C=CC(=O)[C@@]3(C)C[C@H]12	-17%	?	-9%	-20%	11%	18µM*
Cc1ccc(-c2nc(CN3C(=O)CN=C(c4ccccc4Cl)c4cc(Cl)ccc43)c(C)o2)cc1	.	4%	-5%	1%	.	1%
O=C(O)CNC(=O)[C@@H](CS)Cc1ccccc1	.	.	.	0%	35µM*	.
CCOC(=O)c1c(C)[nH]c(C)c1S(=O)(=O)NCC(=O)N1CCN(c2cc(Cl)ccc2C)CC1	.	-11%	?	9%	.	2%
Cc1ccc(OCC(=O)N2CCN(Cc3ccc(F)cc3)CC2)cc1	.	-4%	-19%	7%	.	-14%
COc1ccc(NC(=O)N2CCC3(CC2)OCCO3)cc1	27µM*	6%	10%	-22%	13%	2%
CN(C)S(=O)(=O)c1cc(NC(=O)C[N+]23CCN(CC2)CC3)ccc1Cl	-5%	10%	-8%	-5%	9%	0%
N[C@@H](Cc1cc(Br)c(O)c(Br)c1)C(=O)O	.	-1%	-22%	.	50µM*	?
C[C@H](N)Cc1c[nH]c2ccc(OCc3cccs3)cc12	.	15%	-27%	.	-17%	-17%
O=C(Nc1ccc(N2CCOCC2)cc1)Nc1ccc2nsnc2c1	-13%	-10%[2.34 µM]	-10%	9%	-3%	?
[Cl-].[Cl-].[Hg+2]	.	.	.	2.5µM*	?	.
O=C1NC(=O)C(=Cc2ccco2)C(=O)N1	4.7µM*	.	.	4%	.	.
O=C(NCc1ccco1)c1ccc(Cn2c(=O)c3ccccc3n(Cc3cccc(F)c3)c2=O)cc1	15µM*	-5%	-27%	?	-28%	-15%
Cc1ccccc1-n1c(/C=C/c2c(C)[nH]c3ccccc23)nc2ccccc2c1=O	.	?	4µM*[quencher]	-4%	.	?
CCOCCCNC(=O)c1c[nH]c2ccc(S(=O)(=O)N(C)c3ccc(Cl)cc3F)cc2c1=O	.	?	?	0%	.	3%
O=C(Oc1ccccc1)N1CCC2(CCCN(Cc3nccs3)C2)CC1	.	.	.	?	11%	.
O=C(O)C1CN(CP(=O)(O)O)CCN1 (stereo not drawn)	.	?	-18%	10%	0%	-11%
C=C(C)C1CCC(C)=CC1c1c(OC)cc(C)cc1OC (stereo not drawn)	.	.	.	8%	1%	.
N#Cc1c(/N=C/c2c(O)n(Cc3ccco3)c(=O)[nH]c2=O)sc2c1CCCC2	24µM*	?	-23%	79µM*	79µM*	20µM*
NC(=O)c1cn(C2CCCCC2)c2ccccc2c1=O	-4%	.	.	-1%	-1%	.
CCCCC/C=C\C/C=C\C/C=C\C/C=C\CCCC(=O)Nc1ccc(O)cc1C	.	15%	?	0%	-1%	?

Screening data: PubChem BioAssay, National Center for Advancing Translational Sciences (NCATS)
